Drawing on paper PMC11062922 (Nature Chemical Biology, 2023), this text covers potency estimated from few doses for one substance.

Test systems include BCR; BUB1; CSK; CSNK2A2; EPHA1; EPHA2; EPHA4; EPHB1; EPHB3; EPHB4; FGFR1; PRKCQ; PTK2; PTK6; RIPK2; RPS6KA1; SRC; TAOK1; TEC; ULK1.
Common to all, as to details: read-out: apparent Kd; compound concentrations:100 nM and 1000 nM (sheet 'Lestaurtinib' of Supplementary Table 1),run:Lestaurtinib_02487_R1,Plate:MR012; n = 1

As for Lestaurtinib, the potency estimated from few doses was 314 nM with BCR; 854 nM in the assay on BUB1; 526 nM with CSK; 415 nM in the assay with CSNK2A2; 297 nM with EPHA1; 428 nM in the assay on EPHA2. Also, the potency estimated from few doses in the assay with EPHA4 is 268 nM; with EPHB1, 403 nM; in the assay on EPHB3 it was 780 nM; in the assay on EPHB4, 207 nM; in the assay with FGFR1, 1150 nM; in the assay on PRKCQ it was 2170 nM. In addition, the potency estimated from few doses was 345 nM in the assay with PTK2; 533 nM with PTK6; 810 nM in the assay on RIPK2; 1820 nM in the assay on RPS6KA1; 618 nM in the assay with SRC; 1530 nM in the assay with TAOK1. Further, the potency estimated from few doses with TEC was 895 nM; in the assay on ULK1 it was 549 nM.
